# PMC7862700, “An all-to-all approach to the identification of sequence-specific readers for epigenetic DNA modifications on cytosine”
# Legend:
# Test in all cases: DAPPL (digital affinity profiling via proximity ligation, sequencing); 10 mM Tris-HCl pH 7.5, 50 mM NaCl, 1 mM DTT, 4% glycerol, room temperature, 30 min; GST-TFs on glutathione beads, 16-mer random dsDNA library, 0.1% formaldehyde crosslink after washing; high values mean tight binding
# Settings in all cases: protein: recombinant; tags: N-terminal GST; dsDNA, one strand shown
# [1] = biological target: T1, ELK1 (Homo sapiens, UniProt P19419 1-428)
# T1 sequence: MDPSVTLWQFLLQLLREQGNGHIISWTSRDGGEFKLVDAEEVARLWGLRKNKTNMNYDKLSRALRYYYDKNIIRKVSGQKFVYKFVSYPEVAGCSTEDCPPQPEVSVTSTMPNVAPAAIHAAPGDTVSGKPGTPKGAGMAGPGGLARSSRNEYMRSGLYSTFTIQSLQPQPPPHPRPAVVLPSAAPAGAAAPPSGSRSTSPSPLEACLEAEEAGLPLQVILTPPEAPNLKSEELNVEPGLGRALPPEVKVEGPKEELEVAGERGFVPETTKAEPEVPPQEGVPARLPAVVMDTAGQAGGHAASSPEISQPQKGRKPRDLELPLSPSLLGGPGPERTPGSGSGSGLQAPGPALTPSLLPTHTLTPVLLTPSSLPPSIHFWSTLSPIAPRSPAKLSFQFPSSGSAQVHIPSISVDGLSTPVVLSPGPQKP
# Procedure, shortened: (§1)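 Pools were built from human transcription factors expressed in yeast as GST fusions, captured on glutathione beads and DNA-barcoded, along with a tag-only sample. Incubation with 200 nmole of a 16-mer random double-stranded DNA library lasted 30 min at room temperature in Tris/NaCl/DTT/glycerol buffer, and was followed by washing, 0.1% formaldehyde crosslinking, proximity ligation, PCR amplification and Illumina NextSeq500 sequencing. Binding signal is the quotient of each hexamer's read frequency for a factor and its frequency for the tag-only sample.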
# [2] = biological target: T2, GABPA (Homo sapiens, UniProt Q06546 1-454)
# T2 sequence: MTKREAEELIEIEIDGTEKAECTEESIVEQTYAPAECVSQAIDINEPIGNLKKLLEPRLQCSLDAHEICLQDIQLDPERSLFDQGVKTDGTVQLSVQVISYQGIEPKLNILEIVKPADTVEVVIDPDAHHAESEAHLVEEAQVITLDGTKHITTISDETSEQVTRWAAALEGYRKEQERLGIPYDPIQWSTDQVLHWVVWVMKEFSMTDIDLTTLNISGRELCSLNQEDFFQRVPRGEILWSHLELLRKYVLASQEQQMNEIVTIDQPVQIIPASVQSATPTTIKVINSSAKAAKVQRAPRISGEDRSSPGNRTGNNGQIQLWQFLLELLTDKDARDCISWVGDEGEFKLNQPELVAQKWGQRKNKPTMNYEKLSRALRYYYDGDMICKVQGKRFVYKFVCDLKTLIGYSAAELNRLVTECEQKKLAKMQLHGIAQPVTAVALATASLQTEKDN
# Procedure, shortened: as §1
# [3] = biological target: T3, ERG (Homo sapiens, UniProt P11308 1-479)
# T3 sequence: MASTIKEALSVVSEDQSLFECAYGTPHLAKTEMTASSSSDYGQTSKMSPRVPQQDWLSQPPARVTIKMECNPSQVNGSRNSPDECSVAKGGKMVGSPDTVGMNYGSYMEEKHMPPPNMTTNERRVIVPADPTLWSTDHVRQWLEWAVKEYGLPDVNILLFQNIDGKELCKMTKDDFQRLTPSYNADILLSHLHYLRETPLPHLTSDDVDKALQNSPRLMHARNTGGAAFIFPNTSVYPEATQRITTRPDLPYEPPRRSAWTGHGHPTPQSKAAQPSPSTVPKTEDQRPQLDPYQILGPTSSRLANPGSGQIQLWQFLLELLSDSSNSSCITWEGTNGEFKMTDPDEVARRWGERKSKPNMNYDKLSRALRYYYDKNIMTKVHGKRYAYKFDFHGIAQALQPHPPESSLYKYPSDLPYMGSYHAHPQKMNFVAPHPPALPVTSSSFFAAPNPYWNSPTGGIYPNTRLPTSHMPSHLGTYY
# Procedure, shortened: as §1
# [4] = biological target: ELF1 (Homo sapiens, UniProt P32519 1-619)
# Chain of ELF1 (P32519 whole entry): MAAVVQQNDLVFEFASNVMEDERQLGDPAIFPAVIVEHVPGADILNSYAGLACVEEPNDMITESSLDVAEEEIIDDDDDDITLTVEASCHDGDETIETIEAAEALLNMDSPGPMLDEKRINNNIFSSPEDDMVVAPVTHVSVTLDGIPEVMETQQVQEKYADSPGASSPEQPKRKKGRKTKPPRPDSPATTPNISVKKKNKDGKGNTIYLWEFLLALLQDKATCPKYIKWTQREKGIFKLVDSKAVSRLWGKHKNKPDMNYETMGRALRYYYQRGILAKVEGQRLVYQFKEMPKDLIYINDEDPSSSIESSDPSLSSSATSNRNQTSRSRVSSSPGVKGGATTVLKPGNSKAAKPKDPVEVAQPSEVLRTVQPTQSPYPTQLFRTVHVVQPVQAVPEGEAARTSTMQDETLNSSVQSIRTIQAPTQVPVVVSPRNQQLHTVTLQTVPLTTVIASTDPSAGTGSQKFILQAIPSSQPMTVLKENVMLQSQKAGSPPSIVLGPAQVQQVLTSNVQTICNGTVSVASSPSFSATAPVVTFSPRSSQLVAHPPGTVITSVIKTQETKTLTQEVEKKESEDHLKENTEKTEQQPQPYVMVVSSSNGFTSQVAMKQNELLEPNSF
# Procedure, shortened: as §1
# [5] = biological target: T4, EHF (Homo sapiens, UniProt Q9NZC4 1-300)
# T4 sequence: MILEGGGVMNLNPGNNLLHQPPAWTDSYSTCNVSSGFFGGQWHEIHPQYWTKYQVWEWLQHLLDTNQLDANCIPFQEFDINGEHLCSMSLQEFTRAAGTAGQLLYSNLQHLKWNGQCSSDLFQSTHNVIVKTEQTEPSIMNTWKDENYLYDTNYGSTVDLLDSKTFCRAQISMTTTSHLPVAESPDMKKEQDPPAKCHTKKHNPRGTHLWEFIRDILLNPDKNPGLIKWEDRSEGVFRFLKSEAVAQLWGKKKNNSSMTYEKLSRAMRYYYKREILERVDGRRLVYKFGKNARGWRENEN
# Procedure, shortened: as §1
# [6] = biological target: SPIB (Homo sapiens, UniProt Q01892 1-262)
# Chain of SPIB (Q01892 whole entry): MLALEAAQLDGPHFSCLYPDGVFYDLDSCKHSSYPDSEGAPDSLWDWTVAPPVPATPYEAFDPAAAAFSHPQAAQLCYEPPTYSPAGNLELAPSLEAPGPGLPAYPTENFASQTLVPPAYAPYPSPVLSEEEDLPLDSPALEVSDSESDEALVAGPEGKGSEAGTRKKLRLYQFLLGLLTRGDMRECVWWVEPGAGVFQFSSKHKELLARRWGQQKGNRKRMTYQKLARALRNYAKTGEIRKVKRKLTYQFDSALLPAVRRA
# Procedure, shortened: as §1
# [7] = biological target: ETV5 (Homo sapiens, UniProt P41161 1-510)
# Chain of ETV5 (P41161 whole entry): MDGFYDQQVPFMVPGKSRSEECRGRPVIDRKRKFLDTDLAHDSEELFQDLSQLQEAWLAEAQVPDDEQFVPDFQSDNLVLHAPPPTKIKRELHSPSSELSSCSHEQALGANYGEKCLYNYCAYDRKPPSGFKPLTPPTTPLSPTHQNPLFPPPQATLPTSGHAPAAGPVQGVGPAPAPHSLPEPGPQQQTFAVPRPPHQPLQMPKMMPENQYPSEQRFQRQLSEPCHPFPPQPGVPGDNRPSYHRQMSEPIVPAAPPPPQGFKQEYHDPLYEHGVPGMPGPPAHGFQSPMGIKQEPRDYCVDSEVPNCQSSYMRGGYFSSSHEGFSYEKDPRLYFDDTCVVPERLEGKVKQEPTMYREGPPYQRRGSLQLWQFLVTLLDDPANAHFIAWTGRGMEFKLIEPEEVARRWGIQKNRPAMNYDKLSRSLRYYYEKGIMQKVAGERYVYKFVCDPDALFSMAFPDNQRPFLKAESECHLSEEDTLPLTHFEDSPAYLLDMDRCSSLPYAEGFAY
# Procedure, shortened: as §1
# [8] = biological target: ELF4 (Homo sapiens, UniProt Q99607 1-663)
# Chain of ELF4 (Q99607 whole entry): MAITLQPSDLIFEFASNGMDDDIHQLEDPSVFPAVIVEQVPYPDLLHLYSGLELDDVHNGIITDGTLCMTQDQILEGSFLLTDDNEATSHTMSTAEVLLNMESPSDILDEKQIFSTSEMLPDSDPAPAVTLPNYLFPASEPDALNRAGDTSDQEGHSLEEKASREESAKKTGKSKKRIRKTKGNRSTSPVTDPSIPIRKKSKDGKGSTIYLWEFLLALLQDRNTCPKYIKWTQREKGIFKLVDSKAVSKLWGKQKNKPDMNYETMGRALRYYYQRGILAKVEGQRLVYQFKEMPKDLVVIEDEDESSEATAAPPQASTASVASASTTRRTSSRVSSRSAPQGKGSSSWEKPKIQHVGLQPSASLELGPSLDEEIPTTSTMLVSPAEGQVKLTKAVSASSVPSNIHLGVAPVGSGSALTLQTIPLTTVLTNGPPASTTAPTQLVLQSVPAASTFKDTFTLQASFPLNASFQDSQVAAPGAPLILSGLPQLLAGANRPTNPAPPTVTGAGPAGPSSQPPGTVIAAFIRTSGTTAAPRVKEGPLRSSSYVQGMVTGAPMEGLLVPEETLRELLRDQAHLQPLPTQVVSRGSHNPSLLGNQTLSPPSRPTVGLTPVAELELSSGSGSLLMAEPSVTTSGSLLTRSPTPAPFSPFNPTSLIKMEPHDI
# Procedure, shortened: as §1
# [9] = biological target: T5, ELK4 (Homo sapiens, UniProt P28324-2 1-405)
# T5 sequence: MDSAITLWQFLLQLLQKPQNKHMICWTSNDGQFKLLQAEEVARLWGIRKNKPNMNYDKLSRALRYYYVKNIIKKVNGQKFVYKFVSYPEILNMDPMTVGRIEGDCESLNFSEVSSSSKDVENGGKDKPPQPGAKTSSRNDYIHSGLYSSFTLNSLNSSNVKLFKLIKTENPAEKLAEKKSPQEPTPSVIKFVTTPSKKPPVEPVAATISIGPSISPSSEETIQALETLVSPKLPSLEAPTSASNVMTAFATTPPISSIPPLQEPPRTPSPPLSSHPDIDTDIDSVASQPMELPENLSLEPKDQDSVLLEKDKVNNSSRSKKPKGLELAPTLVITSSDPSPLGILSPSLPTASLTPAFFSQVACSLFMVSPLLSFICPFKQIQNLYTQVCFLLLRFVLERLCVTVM
# Procedure, shortened: as §1
# [10] = biological target: T6, ETV2 (Homo sapiens, UniProt O00321 1-342)
# T6 sequence: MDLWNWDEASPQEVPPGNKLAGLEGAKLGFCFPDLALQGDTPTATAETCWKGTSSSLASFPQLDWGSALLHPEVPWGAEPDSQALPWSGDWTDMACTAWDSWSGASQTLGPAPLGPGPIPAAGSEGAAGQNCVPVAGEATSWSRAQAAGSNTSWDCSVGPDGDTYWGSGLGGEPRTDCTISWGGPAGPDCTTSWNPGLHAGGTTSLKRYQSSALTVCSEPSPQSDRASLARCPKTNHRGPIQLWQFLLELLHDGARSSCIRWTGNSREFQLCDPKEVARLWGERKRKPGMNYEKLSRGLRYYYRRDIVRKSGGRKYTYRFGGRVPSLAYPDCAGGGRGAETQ
# Procedure, shortened: as §1
# [11] = biological target: T7, ELF3 (Homo sapiens, UniProt P78545 1-371)
# T7 sequence: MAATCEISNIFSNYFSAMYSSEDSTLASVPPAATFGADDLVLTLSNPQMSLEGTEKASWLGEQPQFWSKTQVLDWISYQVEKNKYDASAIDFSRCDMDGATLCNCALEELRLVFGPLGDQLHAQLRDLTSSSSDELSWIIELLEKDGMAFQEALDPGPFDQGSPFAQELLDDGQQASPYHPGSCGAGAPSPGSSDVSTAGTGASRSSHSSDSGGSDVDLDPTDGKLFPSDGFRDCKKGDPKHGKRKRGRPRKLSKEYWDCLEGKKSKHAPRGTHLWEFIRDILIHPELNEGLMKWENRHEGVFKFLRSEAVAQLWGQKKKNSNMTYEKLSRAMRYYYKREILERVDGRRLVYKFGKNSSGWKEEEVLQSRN
# Procedure, shortened: as §1
# [12] = biological target: ETV1 (Homo sapiens, UniProt P50549 1-477)
# Chain of ETV1 (P50549 whole entry): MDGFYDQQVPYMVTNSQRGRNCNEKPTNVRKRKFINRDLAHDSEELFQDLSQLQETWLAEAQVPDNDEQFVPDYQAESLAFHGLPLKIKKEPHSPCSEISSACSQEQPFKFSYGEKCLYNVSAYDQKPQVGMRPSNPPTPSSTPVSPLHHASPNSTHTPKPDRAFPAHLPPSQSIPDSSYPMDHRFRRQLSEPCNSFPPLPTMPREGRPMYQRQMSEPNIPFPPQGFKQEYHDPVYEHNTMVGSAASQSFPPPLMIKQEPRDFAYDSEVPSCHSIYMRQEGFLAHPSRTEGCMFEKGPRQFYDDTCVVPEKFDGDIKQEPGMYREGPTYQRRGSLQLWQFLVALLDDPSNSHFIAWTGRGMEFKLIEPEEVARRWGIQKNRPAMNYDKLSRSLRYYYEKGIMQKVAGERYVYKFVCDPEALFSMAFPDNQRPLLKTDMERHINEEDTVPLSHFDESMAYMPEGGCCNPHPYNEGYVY
# Procedure, shortened: as §1
# [13] = biological target: T8, ERF (Homo sapiens, UniProt P50548 1-548)
# T8 sequence: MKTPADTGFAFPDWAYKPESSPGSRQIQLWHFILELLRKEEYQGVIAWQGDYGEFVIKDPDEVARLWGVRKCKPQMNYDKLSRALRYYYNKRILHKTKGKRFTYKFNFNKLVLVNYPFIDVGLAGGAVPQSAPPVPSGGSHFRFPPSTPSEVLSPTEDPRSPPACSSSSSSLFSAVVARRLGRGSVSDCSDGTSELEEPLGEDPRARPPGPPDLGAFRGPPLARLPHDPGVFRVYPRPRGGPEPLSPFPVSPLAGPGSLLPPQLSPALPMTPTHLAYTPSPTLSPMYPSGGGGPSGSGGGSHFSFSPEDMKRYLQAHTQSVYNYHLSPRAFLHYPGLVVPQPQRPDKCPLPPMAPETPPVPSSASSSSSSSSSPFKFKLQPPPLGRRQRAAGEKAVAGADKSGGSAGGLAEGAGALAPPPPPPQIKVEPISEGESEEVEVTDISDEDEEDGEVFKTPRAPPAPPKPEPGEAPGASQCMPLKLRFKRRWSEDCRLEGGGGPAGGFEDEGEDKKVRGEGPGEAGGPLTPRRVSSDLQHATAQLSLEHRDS
# Procedure, shortened: as §1
# [14] = biological target: T9, ETV3L (Homo sapiens, UniProt Q6ZN32 1-361)
# T9 sequence: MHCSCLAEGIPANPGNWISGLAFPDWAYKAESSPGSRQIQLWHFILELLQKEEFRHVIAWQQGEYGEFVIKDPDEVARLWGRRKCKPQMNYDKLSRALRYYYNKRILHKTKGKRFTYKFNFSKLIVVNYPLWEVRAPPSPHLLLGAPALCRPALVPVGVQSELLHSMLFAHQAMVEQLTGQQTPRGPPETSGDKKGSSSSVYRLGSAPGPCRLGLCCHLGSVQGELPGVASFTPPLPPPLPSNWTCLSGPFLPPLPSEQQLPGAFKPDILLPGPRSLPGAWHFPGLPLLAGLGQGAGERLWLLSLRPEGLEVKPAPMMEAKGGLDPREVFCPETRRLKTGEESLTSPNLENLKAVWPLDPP
# Procedure, shortened: as §1
# [15] = biological target: T10, ETV7 (Homo sapiens, UniProt Q9Y603 1-341)
# T10 sequence: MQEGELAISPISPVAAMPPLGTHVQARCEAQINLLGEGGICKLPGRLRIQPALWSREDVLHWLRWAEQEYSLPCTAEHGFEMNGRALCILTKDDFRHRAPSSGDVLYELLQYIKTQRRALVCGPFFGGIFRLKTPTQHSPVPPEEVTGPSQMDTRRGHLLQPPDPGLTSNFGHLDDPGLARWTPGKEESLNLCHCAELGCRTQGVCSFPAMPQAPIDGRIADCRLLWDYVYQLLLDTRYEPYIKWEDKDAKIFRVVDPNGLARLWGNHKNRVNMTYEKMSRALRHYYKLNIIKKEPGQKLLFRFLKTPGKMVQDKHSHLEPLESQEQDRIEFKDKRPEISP
# Procedure, shortened: as §1
# [16] = biological target: T11, ETV3 (Homo sapiens, UniProt P41162-2 1-143)
# T11 sequence: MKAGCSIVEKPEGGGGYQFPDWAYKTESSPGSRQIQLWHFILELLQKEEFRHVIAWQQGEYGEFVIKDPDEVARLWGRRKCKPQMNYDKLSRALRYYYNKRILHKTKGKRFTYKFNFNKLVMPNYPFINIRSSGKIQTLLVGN
# Procedure, shortened: as §1
# [17] = biological target: ETV6 (Homo sapiens, UniProt P41212 1-452)
# Chain of ETV6 (P41212 whole entry): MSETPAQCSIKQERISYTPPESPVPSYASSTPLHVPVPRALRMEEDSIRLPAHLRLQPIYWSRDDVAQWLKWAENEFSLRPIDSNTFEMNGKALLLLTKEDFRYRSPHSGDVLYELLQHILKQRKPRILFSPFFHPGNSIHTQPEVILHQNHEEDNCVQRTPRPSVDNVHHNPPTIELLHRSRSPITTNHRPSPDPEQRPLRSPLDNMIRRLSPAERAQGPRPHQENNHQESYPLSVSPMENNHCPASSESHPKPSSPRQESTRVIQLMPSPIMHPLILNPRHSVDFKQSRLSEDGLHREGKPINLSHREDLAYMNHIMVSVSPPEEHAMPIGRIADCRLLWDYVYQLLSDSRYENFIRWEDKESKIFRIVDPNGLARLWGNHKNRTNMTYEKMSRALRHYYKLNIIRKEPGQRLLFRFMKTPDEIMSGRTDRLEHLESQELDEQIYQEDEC
# Procedure, shortened: as §1
sequence,measurement,setting,value
CGTAGC,binding signal,[1],"1.07 fold enrichment (6-mer frequency, TF over GST control)"
same,binding signal,[2],"1.08 fold enrichment (6-mer frequency, TF over GST control)"
same,binding signal,[3],"1.04 fold enrichment (6-mer frequency, TF over GST control)"
same,binding signal,[4],"1.1 fold enrichment (6-mer frequency, TF over GST control)"
same,binding signal,[5],"1.05 fold enrichment (6-mer frequency, TF over GST control)"
same,binding signal,[6],"1.07 fold enrichment (6-mer frequency, TF over GST control)"
same,binding signal,[7],"1.08 fold enrichment (6-mer frequency, TF over GST control)"
same,binding signal,[8],"1.07 fold enrichment (6-mer frequency, TF over GST control)"
same,binding signal,[9],"1.23 fold enrichment (6-mer frequency, TF over GST control)"
same,binding signal,[10],"1.03 fold enrichment (6-mer frequency, TF over GST control)"
same,binding signal,[11],"1.12 fold enrichment (6-mer frequency, TF over GST control)"
same,binding signal,[12],"1.15 fold enrichment (6-mer frequency, TF over GST control)"
same,binding signal,[13],"1.03 fold enrichment (6-mer frequency, TF over GST control)"
same,binding signal,[14],"1.09 fold enrichment (6-mer frequency, TF over GST control)"
same,binding signal,[15],"1.09 fold enrichment (6-mer frequency, TF over GST control)"
same,binding signal,[16],"1.04 fold enrichment (6-mer frequency, TF over GST control)"
same,binding signal,[17],"1.1 fold enrichment (6-mer frequency, TF over GST control)"
